This is an account of results in the supplement of paper PMC11001985.

Sequence of UniProt Q00839 (Q00839 whole entry): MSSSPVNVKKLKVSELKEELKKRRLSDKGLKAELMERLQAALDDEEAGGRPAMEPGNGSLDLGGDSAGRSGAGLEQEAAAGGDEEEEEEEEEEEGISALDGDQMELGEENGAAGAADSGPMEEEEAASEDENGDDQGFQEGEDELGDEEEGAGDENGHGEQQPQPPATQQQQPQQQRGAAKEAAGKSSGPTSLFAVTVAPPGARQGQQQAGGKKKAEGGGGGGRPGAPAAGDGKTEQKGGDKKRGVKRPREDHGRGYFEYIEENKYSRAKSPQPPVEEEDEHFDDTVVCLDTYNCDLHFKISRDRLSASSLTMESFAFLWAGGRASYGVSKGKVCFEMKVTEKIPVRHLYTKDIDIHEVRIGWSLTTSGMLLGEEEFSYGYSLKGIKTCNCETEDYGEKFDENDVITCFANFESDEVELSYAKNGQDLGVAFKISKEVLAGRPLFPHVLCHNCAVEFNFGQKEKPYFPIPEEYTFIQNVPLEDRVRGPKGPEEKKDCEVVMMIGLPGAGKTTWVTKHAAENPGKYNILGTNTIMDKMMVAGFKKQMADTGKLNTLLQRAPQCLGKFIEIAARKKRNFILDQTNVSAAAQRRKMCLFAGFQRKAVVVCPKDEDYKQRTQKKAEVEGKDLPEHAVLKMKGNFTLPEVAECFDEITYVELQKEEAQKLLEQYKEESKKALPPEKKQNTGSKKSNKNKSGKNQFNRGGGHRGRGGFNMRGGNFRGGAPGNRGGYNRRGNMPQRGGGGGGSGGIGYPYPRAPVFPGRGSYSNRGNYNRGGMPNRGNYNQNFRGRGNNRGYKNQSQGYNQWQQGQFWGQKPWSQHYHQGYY
Sequence of UniProt O75955 (O75955 whole entry): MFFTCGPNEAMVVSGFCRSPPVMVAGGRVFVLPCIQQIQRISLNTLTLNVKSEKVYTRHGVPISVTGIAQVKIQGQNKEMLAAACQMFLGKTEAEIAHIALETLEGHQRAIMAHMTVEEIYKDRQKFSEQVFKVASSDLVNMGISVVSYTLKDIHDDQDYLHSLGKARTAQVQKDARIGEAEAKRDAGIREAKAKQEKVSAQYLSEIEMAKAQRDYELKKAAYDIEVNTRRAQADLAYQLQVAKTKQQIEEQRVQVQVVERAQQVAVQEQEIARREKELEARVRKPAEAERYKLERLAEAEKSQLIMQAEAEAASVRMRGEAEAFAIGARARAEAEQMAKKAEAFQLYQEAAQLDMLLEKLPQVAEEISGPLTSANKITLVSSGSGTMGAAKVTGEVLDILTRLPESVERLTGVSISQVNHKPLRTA
Sequence of UniProt P27348 (P27348 whole entry): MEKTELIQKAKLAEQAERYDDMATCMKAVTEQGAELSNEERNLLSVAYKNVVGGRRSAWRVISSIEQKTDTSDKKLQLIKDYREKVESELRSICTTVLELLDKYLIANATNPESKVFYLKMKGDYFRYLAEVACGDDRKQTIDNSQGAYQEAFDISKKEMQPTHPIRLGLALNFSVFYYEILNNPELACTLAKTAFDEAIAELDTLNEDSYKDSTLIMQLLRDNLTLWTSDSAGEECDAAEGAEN
Sequence of UniProt O75369 (O75369 whole entry): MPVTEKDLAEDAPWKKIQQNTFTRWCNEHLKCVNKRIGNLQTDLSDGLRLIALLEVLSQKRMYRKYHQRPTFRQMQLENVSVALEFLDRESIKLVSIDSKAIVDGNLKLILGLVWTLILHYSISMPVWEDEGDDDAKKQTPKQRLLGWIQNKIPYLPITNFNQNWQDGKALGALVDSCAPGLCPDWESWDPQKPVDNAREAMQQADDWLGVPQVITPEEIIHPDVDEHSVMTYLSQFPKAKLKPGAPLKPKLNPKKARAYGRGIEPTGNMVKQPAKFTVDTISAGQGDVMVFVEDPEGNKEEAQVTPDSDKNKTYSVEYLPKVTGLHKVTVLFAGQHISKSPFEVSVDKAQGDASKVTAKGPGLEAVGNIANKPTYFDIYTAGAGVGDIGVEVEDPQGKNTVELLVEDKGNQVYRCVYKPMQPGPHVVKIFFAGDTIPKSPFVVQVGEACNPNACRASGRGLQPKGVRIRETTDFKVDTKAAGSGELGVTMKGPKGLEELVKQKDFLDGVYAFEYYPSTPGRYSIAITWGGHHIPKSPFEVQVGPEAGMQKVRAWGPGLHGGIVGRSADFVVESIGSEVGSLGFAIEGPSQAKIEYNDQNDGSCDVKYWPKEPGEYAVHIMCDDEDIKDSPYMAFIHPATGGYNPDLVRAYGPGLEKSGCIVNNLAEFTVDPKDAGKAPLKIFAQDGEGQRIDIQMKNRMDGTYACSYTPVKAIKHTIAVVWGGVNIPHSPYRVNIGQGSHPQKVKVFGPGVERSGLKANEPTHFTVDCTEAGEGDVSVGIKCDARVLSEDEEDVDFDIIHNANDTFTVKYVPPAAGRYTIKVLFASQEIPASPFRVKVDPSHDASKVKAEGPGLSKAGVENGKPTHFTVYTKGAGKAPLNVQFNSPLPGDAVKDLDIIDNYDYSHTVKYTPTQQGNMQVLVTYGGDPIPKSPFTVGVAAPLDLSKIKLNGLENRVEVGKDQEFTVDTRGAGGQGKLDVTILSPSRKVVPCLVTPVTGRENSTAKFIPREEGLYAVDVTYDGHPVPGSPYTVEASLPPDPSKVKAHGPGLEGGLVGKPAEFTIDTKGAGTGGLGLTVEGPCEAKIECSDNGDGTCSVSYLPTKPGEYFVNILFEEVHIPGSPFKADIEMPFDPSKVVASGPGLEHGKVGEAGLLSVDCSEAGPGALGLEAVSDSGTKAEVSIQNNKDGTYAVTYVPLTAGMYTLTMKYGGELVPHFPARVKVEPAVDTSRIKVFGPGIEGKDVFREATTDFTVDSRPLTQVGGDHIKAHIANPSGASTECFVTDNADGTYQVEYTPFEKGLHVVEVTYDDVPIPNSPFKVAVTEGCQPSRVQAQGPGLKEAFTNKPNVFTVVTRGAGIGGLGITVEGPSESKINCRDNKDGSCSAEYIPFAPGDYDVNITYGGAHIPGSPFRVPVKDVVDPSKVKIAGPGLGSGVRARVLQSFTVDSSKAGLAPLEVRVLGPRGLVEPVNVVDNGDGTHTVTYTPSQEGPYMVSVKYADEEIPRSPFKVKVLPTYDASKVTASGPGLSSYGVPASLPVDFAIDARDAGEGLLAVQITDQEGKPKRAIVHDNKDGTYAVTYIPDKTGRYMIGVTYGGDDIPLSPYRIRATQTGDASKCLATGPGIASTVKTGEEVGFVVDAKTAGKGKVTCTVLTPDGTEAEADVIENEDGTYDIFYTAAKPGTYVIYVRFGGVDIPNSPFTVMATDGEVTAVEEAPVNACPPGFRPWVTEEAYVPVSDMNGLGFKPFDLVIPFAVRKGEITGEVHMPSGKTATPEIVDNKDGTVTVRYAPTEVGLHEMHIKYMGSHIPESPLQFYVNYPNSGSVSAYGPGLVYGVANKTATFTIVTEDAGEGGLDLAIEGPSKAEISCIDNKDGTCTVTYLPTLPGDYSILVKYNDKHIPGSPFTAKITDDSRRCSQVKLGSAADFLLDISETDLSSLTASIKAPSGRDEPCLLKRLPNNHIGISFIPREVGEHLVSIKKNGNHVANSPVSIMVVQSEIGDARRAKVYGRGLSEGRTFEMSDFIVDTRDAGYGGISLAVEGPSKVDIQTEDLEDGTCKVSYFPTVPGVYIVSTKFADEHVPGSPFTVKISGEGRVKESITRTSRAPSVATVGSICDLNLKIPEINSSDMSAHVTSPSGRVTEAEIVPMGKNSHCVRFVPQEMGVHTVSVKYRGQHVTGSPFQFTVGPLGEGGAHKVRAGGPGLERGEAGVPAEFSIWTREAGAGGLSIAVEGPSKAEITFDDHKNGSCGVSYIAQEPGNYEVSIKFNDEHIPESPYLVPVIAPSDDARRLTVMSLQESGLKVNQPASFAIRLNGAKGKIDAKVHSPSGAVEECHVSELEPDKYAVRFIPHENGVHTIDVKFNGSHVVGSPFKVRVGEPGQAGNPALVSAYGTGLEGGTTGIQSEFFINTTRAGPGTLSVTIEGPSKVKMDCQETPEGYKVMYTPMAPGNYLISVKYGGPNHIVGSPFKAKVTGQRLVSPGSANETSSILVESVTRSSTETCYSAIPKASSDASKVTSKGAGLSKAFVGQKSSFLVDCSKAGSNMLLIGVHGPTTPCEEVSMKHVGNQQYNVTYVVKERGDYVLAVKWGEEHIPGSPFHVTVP
Sequence of UniProt Q01974 (Q01974 whole entry): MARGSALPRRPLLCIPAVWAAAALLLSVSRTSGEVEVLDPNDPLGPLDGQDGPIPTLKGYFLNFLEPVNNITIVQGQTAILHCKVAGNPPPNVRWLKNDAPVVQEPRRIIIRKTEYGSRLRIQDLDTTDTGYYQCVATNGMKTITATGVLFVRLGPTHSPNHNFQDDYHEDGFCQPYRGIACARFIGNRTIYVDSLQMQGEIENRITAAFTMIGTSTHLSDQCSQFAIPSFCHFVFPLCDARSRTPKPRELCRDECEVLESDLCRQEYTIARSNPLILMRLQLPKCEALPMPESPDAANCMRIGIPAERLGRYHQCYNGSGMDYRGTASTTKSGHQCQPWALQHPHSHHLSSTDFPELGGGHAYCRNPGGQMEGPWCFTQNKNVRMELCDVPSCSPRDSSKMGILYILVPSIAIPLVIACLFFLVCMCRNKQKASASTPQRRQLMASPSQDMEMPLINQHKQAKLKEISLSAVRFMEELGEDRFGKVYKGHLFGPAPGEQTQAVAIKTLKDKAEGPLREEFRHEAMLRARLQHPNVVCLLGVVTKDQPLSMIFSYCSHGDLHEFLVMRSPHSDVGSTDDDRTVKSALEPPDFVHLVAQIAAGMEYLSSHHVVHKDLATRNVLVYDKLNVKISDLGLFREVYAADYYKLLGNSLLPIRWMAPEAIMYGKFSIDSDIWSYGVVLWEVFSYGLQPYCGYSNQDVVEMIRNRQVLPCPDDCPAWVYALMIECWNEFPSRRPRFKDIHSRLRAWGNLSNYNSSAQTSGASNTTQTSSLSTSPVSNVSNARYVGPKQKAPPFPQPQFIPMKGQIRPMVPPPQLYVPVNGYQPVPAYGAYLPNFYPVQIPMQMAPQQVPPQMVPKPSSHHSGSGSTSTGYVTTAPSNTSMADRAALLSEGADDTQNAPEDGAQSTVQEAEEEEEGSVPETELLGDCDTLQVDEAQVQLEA

Compound in the test: C#CCNC(=O)CCSSCCC(=O)NCCc1ccc(C=O)c(C=O)c1
As to the kind of experiment: lysine labeling ratio R10:1 (500 µM / 50 µM probe), SILAC-ABPP in living cells; higher = lower intrinsic lysine reactivity toward the probe, active = 2 or less. The following applies: HeLa; probe concentrations 500 vs 50 µM. The procedure, abridged: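 With forward and reverse label swaps, light and heavy SILAC HeLa cells, alive and in PBS at room temperature, were exposed to either 500 µM or 50 µM of an alkyne-tagged lysine probe bearing a disulfide link. After mixing, lysates were clicked to biotin-azide, cut with trypsin, pulled down on neutravidin, freed with DTT, alkylated and analysed on a TIMS-TOF Pro by LC-MS/MS. The per-lysine value R is the median over forward and reverse replicates of the filtered median high-probe/low-probe MS1 peptide ratio. It is capped at 20.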
For “ROBO1 (lysine site: K304) (UniProt Q9Y6N7)”, the “lysine labeling ratio R10:1” value is 3.14 (inactive).
As to “RPL4 (lysine site: K106) (UniProt P36578)”, the “lysine labeling ratio R10:1” value was 2.43 (inactive).
Consider “CD58 (lysine site: K167) (UniProt P19256)”, for which the “lysine labeling ratio R10:1” value was 2.06 (inactive).
As to “FLNB (lysine site: K1241) (UniProt O75369)”, the “lysine labeling ratio R10:1” value is 1.42 (active).
The figure for “TFPI (lysine site: K68) (UniProt P10646)” is 1.41 (active).
For the target “IGF1R (lysine site: K469) (UniProt P08069)”, the “lysine labeling ratio R10:1” value is 3.98 (inactive).
In the case of “YWHAQ (lysine site: K80) (UniProt P27348)”, the “lysine labeling ratio R10:1” value is 3.11 (inactive).
As for “ROR2 (lysine site: K113) (UniProt Q01974)”, the “lysine labeling ratio R10:1” value was 6.49 (inactive).
For the target “FLOT1 (lysine site: K285) (UniProt O75955)”, the “lysine labeling ratio R10:1” value is 1.67 (active).
As for “EPRS (lysine site: K498) (UniProt P07814)”, the “lysine labeling ratio R10:1” value is 2.78 (inactive).
Take “HNRNPU (lysine site: K592) (UniProt Q00839)”: the “lysine labeling ratio R10:1” value was 2.21 (inactive).
Take “VTN (lysine site: K194) (UniProt P04004)”: the “lysine labeling ratio R10:1” value was 16.5 (inactive).
For “AGRN (lysine site: K1198) (UniProt O00468)”, the “lysine labeling ratio R10:1” value was 3.68 (inactive).
The figure for “FAM120A (lysine site: K673) (UniProt Q9NZB2)” is 1.15 (active).
For “MYH9 (lysine site: K1181) (UniProt P35579)”, the “lysine labeling ratio R10:1” value was 3.53 (inactive).
The figure for “ITGA2 (lysine site: K821) (UniProt P17301)” is 3.08 (inactive).
On to “NRP1 (lysine site: K536) (UniProt O14786)”, for which the “lysine labeling ratio R10:1” value was 5.72 (inactive).
